The record followed here is publication PMC7862700, “An all-to-all approach to the identification of sequence-specific readers for epigenetic DNA modifications on cytosine”.

What all share (assay): DAPPL (digital affinity profiling via proximity ligation, sequencing); 10 mM Tris-HCl pH 7.5, 50 mM NaCl, 1 mM DTT, 4% glycerol, room temperature, 30 min; GST-TFs on glutathione beads, 16-mer random dsDNA library, 0.1% formaldehyde crosslink after washing; high values mean tight binding
One test addresses T1, FLI1 (Homo sapiens, UniProt Q01543 1-452).
T1 sequence: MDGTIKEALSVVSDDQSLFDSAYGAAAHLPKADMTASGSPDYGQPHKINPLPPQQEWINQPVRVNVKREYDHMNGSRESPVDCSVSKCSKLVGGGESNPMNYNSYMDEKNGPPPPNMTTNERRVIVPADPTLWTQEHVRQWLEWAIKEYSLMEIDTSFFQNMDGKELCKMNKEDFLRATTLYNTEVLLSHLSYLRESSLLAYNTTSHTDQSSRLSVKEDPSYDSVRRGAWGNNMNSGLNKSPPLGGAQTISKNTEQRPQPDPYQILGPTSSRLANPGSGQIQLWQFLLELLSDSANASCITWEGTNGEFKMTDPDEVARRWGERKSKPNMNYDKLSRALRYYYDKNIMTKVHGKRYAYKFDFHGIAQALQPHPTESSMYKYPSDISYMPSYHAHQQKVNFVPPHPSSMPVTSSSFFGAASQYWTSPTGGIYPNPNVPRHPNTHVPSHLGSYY
The conditions noted are these: protein: recombinant; tags: N-terminal GST; dsDNA, one strand shown. In short, it runs like this:
(§1)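 Pools were built from human transcription factors expressed in yeast as GST fusions, captured on glutathione beads and DNA-barcoded, along with a tag-only sample. Incubation with 200 nmole of a 16-mer random double-stranded DNA library lasted 30 min at room temperature in Tris/NaCl/DTT/glycerol buffer, and was followed by washing, 0.1% formaldehyde crosslinking, proximity ligation, PCR amplification and Illumina NextSeq500 sequencing. Binding signal is the quotient of each hexamer's read frequency for a factor and its frequency for the tag-only sample.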

Another test deals with T2, ELK1 (Homo sapiens, UniProt P19419 1-428).
T2 sequence: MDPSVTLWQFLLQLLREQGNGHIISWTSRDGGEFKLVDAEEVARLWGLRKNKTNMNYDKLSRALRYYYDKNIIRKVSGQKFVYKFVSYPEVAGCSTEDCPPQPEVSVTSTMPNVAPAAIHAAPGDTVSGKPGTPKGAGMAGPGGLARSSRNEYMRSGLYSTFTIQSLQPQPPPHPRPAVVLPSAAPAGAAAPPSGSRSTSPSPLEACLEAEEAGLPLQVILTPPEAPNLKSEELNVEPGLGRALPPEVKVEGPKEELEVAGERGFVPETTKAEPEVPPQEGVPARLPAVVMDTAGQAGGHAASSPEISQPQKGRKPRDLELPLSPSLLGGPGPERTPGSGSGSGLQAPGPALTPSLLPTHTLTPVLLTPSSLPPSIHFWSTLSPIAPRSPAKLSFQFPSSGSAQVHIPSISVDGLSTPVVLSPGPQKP
The conditions noted are these: protein: recombinant; tags: N-terminal GST; dsDNA, one strand shown. An outline of the steps: as §1

In the next test the target is T3, GABPA (Homo sapiens, UniProt Q06546 1-454).
T3 sequence: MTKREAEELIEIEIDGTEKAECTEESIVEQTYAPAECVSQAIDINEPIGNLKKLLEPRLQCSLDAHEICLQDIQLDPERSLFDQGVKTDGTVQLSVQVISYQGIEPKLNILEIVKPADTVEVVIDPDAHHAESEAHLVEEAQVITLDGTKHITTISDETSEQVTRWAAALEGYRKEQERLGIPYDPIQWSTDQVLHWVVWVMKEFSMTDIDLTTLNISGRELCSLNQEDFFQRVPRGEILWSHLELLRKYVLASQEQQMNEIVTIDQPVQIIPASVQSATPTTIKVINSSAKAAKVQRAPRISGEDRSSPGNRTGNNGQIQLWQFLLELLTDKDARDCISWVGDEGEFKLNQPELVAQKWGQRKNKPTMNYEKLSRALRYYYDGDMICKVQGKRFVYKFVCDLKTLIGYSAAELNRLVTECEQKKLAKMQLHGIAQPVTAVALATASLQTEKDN
The settings on record: protein: recombinant; tags: N-terminal GST; dsDNA, one strand shown. In short, it runs like this:
as §1

A further test deals with T4, ERG (Homo sapiens, UniProt P11308 1-479).
T4 sequence: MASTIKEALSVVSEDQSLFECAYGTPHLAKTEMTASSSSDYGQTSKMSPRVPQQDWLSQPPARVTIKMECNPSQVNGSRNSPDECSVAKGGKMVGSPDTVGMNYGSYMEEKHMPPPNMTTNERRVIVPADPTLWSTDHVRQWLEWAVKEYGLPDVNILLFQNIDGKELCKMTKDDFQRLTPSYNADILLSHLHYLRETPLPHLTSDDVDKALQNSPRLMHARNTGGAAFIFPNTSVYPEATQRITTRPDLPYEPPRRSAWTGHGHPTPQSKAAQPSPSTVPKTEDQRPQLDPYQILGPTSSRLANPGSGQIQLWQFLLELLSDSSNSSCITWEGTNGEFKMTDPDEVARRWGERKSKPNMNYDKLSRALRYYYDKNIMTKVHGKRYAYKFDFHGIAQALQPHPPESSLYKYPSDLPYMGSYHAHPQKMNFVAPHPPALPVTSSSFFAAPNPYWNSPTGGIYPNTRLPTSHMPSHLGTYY
The settings on record: protein: recombinant; tags: N-terminal GST; dsDNA, one strand shown. In short, it runs like this:
as §1

For a further test, the target named is ELF1 (Homo sapiens, UniProt P32519 1-619). The settings on record: protein: recombinant; tags: N-terminal GST; dsDNA, one strand shown. In short, it runs like this:
as §1

In the next test the target is T5, EHF (Homo sapiens, UniProt Q9NZC4 1-300).
T5 sequence: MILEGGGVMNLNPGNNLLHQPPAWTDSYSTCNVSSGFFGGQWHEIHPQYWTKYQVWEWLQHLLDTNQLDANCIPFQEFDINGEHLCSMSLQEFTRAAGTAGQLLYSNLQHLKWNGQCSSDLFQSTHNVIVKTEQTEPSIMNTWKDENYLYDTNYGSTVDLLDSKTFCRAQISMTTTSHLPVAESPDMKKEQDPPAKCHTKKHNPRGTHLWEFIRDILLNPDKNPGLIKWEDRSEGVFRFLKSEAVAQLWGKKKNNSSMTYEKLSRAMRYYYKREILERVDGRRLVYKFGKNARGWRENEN
The conditions noted are these: protein: recombinant; tags: N-terminal GST; dsDNA, one strand shown. An outline of the steps:
as §1

The next test concerns the target SPI1 (Homo sapiens, UniProt P17947 1-270). The settings on record: protein: recombinant; tags: N-terminal GST; dsDNA, one strand shown. An outline of the steps:
as §1

Another test addresses SPIB (Homo sapiens, UniProt Q01892 1-262). The settings on record: protein: recombinant; tags: N-terminal GST; dsDNA, one strand shown. An outline of the steps: as §1
Another test has as its target T6, ELK3 (Homo sapiens, UniProt P41970 1-407).
T6 sequence: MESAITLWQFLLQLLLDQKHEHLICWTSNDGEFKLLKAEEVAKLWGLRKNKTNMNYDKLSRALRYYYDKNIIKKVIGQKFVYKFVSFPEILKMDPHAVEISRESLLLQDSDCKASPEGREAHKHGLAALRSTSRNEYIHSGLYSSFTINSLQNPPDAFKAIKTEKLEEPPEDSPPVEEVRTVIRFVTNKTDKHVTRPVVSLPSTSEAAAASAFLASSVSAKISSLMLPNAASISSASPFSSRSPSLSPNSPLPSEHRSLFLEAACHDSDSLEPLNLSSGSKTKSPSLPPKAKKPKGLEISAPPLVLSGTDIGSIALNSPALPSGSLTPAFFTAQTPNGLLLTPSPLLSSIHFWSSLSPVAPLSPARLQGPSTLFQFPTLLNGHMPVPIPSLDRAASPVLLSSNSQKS
The settings on record: protein: recombinant; tags: N-terminal GST; dsDNA, one strand shown. An outline of the steps:
as §1

In a further test the target is T7, FEV (Homo sapiens, UniProt Q99581 1-238).
T7 sequence: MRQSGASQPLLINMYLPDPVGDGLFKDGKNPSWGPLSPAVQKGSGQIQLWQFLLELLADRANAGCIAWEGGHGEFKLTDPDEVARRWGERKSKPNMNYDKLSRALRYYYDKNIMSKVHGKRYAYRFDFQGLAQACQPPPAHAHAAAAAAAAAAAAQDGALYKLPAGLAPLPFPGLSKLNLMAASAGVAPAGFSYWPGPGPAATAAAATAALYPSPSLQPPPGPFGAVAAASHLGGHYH
The conditions noted are these: protein: recombinant; tags: N-terminal GST; dsDNA, one strand shown. In short, it runs like this: as §1

For the next test, the target named is ETV5 (Homo sapiens, UniProt P41161 1-510). The conditions noted are these: protein: recombinant; tags: N-terminal GST; dsDNA, one strand shown. In short, it runs like this: as §1
Chain of ETV5 (P41161 whole entry): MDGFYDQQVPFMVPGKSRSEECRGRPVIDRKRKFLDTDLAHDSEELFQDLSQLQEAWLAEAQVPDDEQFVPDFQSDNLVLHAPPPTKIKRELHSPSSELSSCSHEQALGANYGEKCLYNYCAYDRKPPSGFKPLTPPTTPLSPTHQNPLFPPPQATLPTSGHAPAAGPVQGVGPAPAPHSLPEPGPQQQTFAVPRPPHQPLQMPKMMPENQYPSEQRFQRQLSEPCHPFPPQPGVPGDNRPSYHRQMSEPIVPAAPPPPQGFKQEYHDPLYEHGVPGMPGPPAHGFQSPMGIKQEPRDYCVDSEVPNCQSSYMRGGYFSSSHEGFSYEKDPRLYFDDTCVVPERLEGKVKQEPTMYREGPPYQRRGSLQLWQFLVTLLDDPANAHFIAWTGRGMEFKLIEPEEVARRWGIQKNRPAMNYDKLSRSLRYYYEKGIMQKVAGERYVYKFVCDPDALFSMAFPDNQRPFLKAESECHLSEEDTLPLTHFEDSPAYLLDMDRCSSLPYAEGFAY
In a further test the target is HSF1 (Homo sapiens, UniProt Q00613 1-529). The settings on record: protein: recombinant; tags: N-terminal GST; chain copies: 3; dsDNA, one strand shown. An outline of the steps:
as §1

The target in the next test is T8, SPIC (Homo sapiens, UniProt Q8N5J4 1-248).
T8 sequence: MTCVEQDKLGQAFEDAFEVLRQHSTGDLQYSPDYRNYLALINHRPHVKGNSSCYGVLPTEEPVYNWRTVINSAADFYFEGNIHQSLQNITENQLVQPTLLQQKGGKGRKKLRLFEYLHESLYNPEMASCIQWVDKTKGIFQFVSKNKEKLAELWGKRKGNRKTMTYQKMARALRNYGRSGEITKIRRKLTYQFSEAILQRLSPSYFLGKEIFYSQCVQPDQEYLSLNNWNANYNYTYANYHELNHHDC
The conditions noted are these: protein: recombinant; tags: N-terminal GST; dsDNA, one strand shown. An outline of the steps:
as §1

The target of the next test is ELF4 (Homo sapiens, UniProt Q99607 1-663). The settings on record: protein: recombinant; tags: N-terminal GST; dsDNA, one strand shown. In short, it runs like this:
as §1

For a further test, the target named is T9, ELK4 (Homo sapiens, UniProt P28324-2 1-405).
T9 sequence: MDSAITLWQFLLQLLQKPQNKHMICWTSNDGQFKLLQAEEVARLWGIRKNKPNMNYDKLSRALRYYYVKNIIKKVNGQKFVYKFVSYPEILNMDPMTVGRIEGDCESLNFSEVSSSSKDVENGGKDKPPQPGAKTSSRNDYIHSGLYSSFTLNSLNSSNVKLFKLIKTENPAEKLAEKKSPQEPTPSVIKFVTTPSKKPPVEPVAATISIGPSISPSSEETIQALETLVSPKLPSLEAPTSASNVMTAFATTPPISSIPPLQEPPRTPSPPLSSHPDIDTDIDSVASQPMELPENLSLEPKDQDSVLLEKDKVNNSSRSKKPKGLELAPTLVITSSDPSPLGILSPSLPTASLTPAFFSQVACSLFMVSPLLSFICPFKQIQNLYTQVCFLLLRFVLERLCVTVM
The conditions noted are these: protein: recombinant; tags: N-terminal GST; dsDNA, one strand shown. In short, it runs like this: as §1

The target of another test is T10, ETV2 (Homo sapiens, UniProt O00321 1-342).
T10 sequence: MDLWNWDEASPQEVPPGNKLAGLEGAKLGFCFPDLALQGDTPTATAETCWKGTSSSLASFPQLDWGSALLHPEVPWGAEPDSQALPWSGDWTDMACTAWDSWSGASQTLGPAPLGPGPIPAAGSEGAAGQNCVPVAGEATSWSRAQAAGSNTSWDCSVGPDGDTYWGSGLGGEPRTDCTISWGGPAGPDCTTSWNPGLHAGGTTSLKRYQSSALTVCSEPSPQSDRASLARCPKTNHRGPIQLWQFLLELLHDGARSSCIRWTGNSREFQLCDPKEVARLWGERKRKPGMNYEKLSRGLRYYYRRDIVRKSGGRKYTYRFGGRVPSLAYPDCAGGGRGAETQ
The settings on record: protein: recombinant; tags: N-terminal GST; dsDNA, one strand shown. In short, it runs like this:
as §1

The target in a further test is T11, ELF3 (Homo sapiens, UniProt P78545 1-371).
T11 sequence: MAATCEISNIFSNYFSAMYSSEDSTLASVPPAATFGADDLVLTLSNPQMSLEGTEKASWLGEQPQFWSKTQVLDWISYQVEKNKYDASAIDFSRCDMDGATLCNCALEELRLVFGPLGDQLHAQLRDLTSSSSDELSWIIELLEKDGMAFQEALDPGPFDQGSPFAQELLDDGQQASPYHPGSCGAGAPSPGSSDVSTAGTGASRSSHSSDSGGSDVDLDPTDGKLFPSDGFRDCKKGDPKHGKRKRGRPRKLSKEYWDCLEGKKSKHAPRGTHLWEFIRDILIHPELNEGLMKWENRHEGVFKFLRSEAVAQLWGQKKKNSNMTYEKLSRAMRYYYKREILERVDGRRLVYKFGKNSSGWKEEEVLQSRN
The conditions noted are these: protein: recombinant; tags: N-terminal GST; dsDNA, one strand shown. An outline of the steps: as §1

A further test addresses ETV1 (Homo sapiens, UniProt P50549 1-477). The settings on record: protein: recombinant; tags: N-terminal GST; dsDNA, one strand shown. An outline of the steps: as §1

Chain of HSF1 (Q00613 whole entry): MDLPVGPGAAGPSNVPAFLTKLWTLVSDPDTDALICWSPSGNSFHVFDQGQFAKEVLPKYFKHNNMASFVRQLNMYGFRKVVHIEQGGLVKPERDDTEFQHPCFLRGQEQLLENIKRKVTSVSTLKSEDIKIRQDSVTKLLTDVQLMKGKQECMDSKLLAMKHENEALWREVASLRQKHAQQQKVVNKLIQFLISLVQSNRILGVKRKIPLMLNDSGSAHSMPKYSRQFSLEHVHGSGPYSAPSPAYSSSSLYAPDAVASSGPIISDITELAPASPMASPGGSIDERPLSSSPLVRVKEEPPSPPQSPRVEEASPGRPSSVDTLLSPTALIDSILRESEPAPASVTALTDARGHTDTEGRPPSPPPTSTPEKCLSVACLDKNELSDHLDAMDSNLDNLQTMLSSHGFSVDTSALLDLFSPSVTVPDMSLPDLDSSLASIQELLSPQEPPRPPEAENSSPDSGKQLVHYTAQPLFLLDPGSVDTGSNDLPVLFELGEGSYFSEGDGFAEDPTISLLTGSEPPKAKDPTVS
Chain of SPIB (Q01892 whole entry): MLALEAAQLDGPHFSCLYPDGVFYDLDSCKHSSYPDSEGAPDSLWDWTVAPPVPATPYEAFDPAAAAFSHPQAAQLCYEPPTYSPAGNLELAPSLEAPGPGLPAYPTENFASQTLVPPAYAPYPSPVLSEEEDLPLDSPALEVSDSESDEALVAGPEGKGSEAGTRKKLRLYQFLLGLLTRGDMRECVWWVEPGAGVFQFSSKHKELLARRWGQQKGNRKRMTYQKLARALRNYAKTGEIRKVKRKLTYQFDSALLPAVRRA
Chain of ELF1 (P32519 whole entry): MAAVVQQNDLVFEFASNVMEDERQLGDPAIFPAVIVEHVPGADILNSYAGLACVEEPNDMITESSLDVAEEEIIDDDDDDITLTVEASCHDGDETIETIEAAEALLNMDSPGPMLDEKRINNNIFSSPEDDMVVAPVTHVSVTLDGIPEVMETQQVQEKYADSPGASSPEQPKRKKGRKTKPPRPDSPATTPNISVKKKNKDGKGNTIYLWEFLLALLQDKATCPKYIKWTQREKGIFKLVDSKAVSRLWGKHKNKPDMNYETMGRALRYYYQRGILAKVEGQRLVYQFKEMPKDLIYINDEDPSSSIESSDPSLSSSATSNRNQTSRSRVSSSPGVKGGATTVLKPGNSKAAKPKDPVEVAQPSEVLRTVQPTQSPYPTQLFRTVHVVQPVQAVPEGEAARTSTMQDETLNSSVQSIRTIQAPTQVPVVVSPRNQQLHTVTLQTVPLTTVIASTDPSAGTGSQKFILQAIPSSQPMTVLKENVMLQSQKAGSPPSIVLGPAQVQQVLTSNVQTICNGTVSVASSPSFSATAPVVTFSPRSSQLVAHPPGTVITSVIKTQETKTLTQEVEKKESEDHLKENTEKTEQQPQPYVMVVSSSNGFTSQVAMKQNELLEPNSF
Chain of ELF4 (Q99607 whole entry): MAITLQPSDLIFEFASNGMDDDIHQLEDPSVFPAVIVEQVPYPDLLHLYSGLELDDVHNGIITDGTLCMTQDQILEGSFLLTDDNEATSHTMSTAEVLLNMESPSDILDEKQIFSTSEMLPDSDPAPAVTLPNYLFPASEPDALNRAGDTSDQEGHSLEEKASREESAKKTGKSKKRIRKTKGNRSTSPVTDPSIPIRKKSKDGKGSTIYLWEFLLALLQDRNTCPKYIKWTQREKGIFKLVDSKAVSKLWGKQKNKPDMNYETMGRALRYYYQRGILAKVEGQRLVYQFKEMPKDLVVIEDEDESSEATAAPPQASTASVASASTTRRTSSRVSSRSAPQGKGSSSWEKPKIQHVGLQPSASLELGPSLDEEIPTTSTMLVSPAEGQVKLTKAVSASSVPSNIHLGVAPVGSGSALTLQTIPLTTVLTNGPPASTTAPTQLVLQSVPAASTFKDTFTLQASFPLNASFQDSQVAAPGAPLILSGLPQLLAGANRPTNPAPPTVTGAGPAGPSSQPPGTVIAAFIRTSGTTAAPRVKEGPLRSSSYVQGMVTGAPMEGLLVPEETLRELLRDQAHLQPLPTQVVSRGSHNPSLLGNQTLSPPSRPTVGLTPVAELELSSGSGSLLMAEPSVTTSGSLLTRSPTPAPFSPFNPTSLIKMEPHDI
Chain of ETV1 (P50549 whole entry): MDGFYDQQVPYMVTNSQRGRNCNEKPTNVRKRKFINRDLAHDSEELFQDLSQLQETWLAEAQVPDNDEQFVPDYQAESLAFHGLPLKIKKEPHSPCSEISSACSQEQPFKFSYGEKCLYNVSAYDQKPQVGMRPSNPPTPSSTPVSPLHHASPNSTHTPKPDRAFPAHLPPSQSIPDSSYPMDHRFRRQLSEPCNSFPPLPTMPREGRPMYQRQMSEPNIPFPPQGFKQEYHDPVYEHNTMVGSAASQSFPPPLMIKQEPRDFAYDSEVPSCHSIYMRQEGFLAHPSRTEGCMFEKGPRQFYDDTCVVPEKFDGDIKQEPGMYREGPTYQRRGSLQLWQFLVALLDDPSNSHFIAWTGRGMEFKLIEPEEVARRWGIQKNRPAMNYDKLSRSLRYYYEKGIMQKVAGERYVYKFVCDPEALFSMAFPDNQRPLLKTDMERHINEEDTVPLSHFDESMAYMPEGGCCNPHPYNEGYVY

As to TGAATG, the binding signal with FLI1 is 1.16 fold enrichment (6-mer frequency, TF over GST control); with ELK1, 1.28 fold enrichment (6-mer frequency, TF over GST control); in the test with GABPA, 1.17 fold enrichment (6-mer frequency, TF over GST control); with ERG it was 1.21 fold enrichment (6-mer frequency, TF over GST control); in the test with ELF1, 1.2 fold enrichment (6-mer frequency, TF over GST control); with EHF, 1.19 fold enrichment (6-mer frequency, TF over GST control). Further, the binding signal with SPI1 was 1.26 fold enrichment (6-mer frequency, TF over GST control); with SPIB it was 1.23 fold enrichment (6-mer frequency, TF over GST control); with ELK3, 1.09 fold enrichment (6-mer frequency, TF over GST control); with FEV, 1.19 fold enrichment (6-mer frequency, TF over GST control); in the test with ETV5, 1.1 fold enrichment (6-mer frequency, TF over GST control); with HSF1, 1.15 fold enrichment (6-mer frequency, TF over GST control). The binding signal in the test with SPIC is 1.03 fold enrichment (6-mer frequency, TF over GST control); in the test with ELF4, 1.16 fold enrichment (6-mer frequency, TF over GST control); in the test with ELK4, 1.2 fold enrichment (6-mer frequency, TF over GST control); with ETV2, 1.37 fold enrichment (6-mer frequency, TF over GST control); in the test with ELF3 it was 1.08 fold enrichment (6-mer frequency, TF over GST control); with ETV1 it was 1.14 fold enrichment (6-mer frequency, TF over GST control).
